# In PubChem BioAssay AID1159580 (chemical genetic matrix, 2015):
# “And” between values parts separate entries of the source, which are not always exact repeats. Equal values may be shown once. In all, about 5,500 compounds went through this assay and about 2,000 (36%) were called active. Another 18% or so got no clear call; they are omitted. Some of the results follow. Values without a mark were called inactive. Cut-off read from the data, not from the text of the source: active = normalized growth mostly below about 0.91 (no sharp cut-off); inconclusive = no clear call, values can overlap the other calls; inactive = mostly above about 0.92.
# Experiment: chemical genetic growth profiling, strain panel (AID 1159580);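 note: tested at 20 µM; growth read once vehicle control cultures reached saturation at 30 °C; 1 = growth at the plate median or of vehicle wells; lower values mean less growth of the strain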
# Details: S. cerevisiae deletion strains, growth OD
smiles,measurement,setting,value
CCCCCCc1ccc(O)cc1O,normalized growth,"locus YAL013W, strain DEP1, active compounds read low",0.677 (active)
same,normalized growth,"locus YAL021C, strain ccr4, active compounds read low",0.955
same,normalized growth,"locus YAL026C, strain drs2, active compounds read low",0.747 (active)
same,normalized growth,"locus YAL030W, strain snc1, active compounds read low",0.961
same,normalized growth,"locus YBL061C, strain skt5, active compounds read low",0.927
same,normalized growth,"locus YBR009C, strain hhf1, active compounds read low",0.788 (active)
same,normalized growth,"locus YBR021W, strain FUR4, active compounds read low",0.977
same,normalized growth,"locus YBR023C, strain chs3, active compounds read low",0.89 (active)
same,normalized growth,"locus YBR171W, strain sec66, active compounds read low",0.973
same,normalized growth,"locus YBR229C, strain ROT2, active compounds read low",0.967
same,normalized growth,"locus YBR231C, strain swc5, active compounds read low",0.865 (active)
same,normalized growth,"locus YBR279W, strain paf1, active compounds read low",0.968
same,normalized growth,"locus YCL011C, strain gbp2, active compounds read low",0.896 (active)
same,normalized growth,"locus YCL016C, strain dcc1, active compounds read low",0.912 (active)
same,normalized growth,"locus YCL029C, strain bik1, active compounds read low",0.877 (active)
same,normalized growth,"locus YCL061C, strain MRC1, active compounds read low",0.906 (active)
same,normalized growth,"locus YCL069W, strain vba3, active compounds read low",0.972
same,normalized growth,"locus YCR088W, strain abp1, active compounds read low",0.939
same,normalized growth,"locus YDL005C, strain med2, active compounds read low",0.988
same,normalized growth,"locus YDL035C, strain GPR1, active compounds read low",0.872
same,normalized growth,"locus YDL040C, strain nat1, active compounds read low",0.973
same,normalized growth,"locus YDL074C, strain BRE1, active compounds read low",0.786
same,normalized growth,"locus YDL101C, strain DUN1, active compounds read low",0.95
same,normalized growth,"locus YDL185W, strain tfp1, active compounds read low",0.956
same,normalized growth,"locus YDL192W, strain arf1, active compounds read low",0.798 (active)
same,normalized growth,"locus YDR001C, strain nth1, active compounds read low",0.975
same,normalized growth,"locus YDR069C, strain doa4, active compounds read low",0.939
same,normalized growth,"locus YDR101C, strain arx1, active compounds read low",0.84 (active)
same,normalized growth,"locus YDR137W, strain rgp1, active compounds read low",0.608 (active)
same,normalized growth,"locus YDR150W, strain NUM1, active compounds read low",0.942
same,normalized growth,"locus YDR159W, strain sac3, active compounds read low",0.525 (active)
same,normalized growth,"locus YDR162C, strain NBP2, active compounds read low",0.884
same,normalized growth,"locus YDR195W, strain ref2",1.12
same,normalized growth,"locus YDR297W, strain sur2, active compounds read low",0.948
same,normalized growth,"locus YDR318W, strain mcm21, active compounds read low",0.794 (active)
same,normalized growth,"locus YDR334W, strain swr1, active compounds read low",0.988
same,normalized growth,"locus YDR335W, strain msn5, active compounds read low",0.96
same,normalized growth,"locus YDR388W, active compounds read low",0.868 (active)
same,normalized growth,"locus YDR392W, strain spt3, active compounds read low",0.283 (active)
same,normalized growth,"locus YDR502C, strain sam2, active compounds read low",0.814 (active)
same,normalized growth,"locus YEL003W, strain gim4, active compounds read low",0.911 (active)
same,normalized growth,"locus YEL037C, strain rad23, active compounds read low",0.976
same,normalized growth,"locus YEL061C, strain CIN8 (second series), active compounds read low",0.983
same,normalized growth,"locus YEL061C, strain CIN8, active compounds read low",0.943
same,normalized growth,"locus YER015W, strain faa2, active compounds read low",0.978
same,normalized growth,"locus YER016W, strain bim1, active compounds read low",1.05
same,normalized growth,"locus YER110C, active compounds read low",0.987
same,normalized growth,"locus YER111C, strain swi4, active compounds read low",0.976
same,normalized growth,"locus YER155C, strain BEM2 (second series), active compounds read low",0.642 (active)
same,normalized growth,"locus YER155C, strain BEM2, active compounds read low",0.875 (active)
same,normalized growth,"locus YER167W, strain BCK2, active compounds read low",0.923
same,normalized growth,"locus YFR010W, strain ubp6, active compounds read low",0.971
same,normalized growth,"locus YGL078C, strain dbp3, active compounds read low",0.885 (active)
same,normalized growth,"locus YGL086W, strain mad1, active compounds read low",0.783 (active)
same,normalized growth,"locus YGL167C, strain pmr1, active compounds read low",0.981
same,normalized growth,"locus YGL173C, strain kem1, active compounds read low",0.883 (active)
same,normalized growth,"locus YGL227W, strain vid30, active compounds read low",0.977
same,normalized growth,"locus YGL240W, strain doc1, active compounds read low",0.899
same,normalized growth,"locus YGL248W, strain PDE1, active compounds read low",0.868 (active)
same,normalized growth,"locus YGL253W, strain hxk2, active compounds read low",0.893 (active)
same,normalized growth,"locus YGR078C, strain PAC10, active compounds read low",0.882
same,normalized growth,"locus YGR135W, strain pre9, active compounds read low",0.85 (active)
same,normalized growth,"locus YGR252W, strain gcn5, active compounds read low",0.752 (active)
same,normalized growth,"locus YHR013C, strain ard1, active compounds read low",0.822 (active)
same,normalized growth,"locus YHR027C, strain rpn1, active compounds read low",0.966
same,normalized growth,"locus YHR030C, strain SLT2, active compounds read low",0.804 (active)
same,normalized growth,"locus YHR079C, strain IRE1 (second series), active compounds read low",0.832 (active)
same,normalized growth,"locus YHR079C, strain IRE1, active compounds read low",0.862
same,normalized growth,"locus YHR094C, strain hxt1, active compounds read low",0.964
same,normalized growth,"locus YHR129C, strain ARP1, active compounds read low",0.949
same,normalized growth,"locus YHR142W, strain chs7, active compounds read low",0.838 (active)
same,normalized growth,"locus YHR200W, strain rpn10, active compounds read low",0.903 (active)
same,normalized growth,"locus YIL066C, strain RNR3, active compounds read low",0.967
same,normalized growth,"locus YIL073C, strain SPO22, active compounds read low",0.811
same,normalized growth,"locus YIL125W, strain kgd1, active compounds read low",0.88 (active)
same,normalized growth,"locus YIR030C, strain dcg1, active compounds read low",0.917 (active)
same,normalized growth,"locus YJL092W, strain hpr5, active compounds read low",0.943
same,normalized growth,"locus YJL095W, strain BCK1 (second series), active compounds read low",0.887 (active)
same,normalized growth,"locus YJL095W, strain BCK1, active compounds read low",0.737 (active) and 0.818 (active)
same,normalized growth,"locus YJL115W, strain asf1, active compounds read low",0.993
same,normalized growth,"locus YJL129C, strain trk1, active compounds read low",0.85 (active)
same,normalized growth,"locus YJL134W, strain LCB3, active compounds read low",0.96
same,normalized growth,"locus YJL154C, strain vps35, active compounds read low",0.993
same,normalized growth,"locus YJL164C, strain tpk1, active compounds read low",0.841 (active)
same,normalized growth,"locus YJL166W, strain qcr8, active compounds read low",0.85 (active)
same,normalized growth,"locus YJL168C, strain set2, active compounds read low",0.947
same,normalized growth,"locus YJL187C, strain SWE1 (second series), active compounds read low",0.931
